Measured values as given in PubChem BioAssay.
For some of these results: Potency and affinity values are given separately. The list shows a part of the results. Calls of active or inactive are those of the source.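 The calls were made as follows, unless noted: active = signal rise over 3 SD above mean of control wells given weak agonist, in both repeats and first screen; inactive = the rest.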

Tests used:
[1] = molecular target: Inward rectifier potassium channel 2 (Mus musculus) (UniProt P35561); test: inhibition of Kir2.1 inward rectifier potassium flux – cell-based, FluxOR thallium flux, duplicate, confirmation (AID 2032;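 active = Primary-screen hit whose thallium flux fell at least 3 control SD below untreated wells in both duplicates, with normal baseline fluorescence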;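 also: 0% = blank wells without stimulus and 100% = stimulated no-compound controls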); details: Kir2.1-expressing cells, FluxOR thallium flux fluorescence, at 10 µM; stronger effect = lower value
[2] = parental HEK293 cell activity, no Kir2.1 – FluxOR thallium flux, duplicate, single concentration, counter-screen for Kir2.1 inhibitor project, confirmation (AID 2105;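 active = dye signal at least 3 control SD above or below untreated wells in both duplicates, raw fluorescence within 3, either direction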;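 also: percent is based on the flux ratio of peak minus minimum fluorescence over baseline F0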); details: parental HEK293 cells, FluxOR thallium flux fluorescence, at 10 µM; 0% = unstimulated blank wells
[3] = system: TRPC4 beta (transient receptor potential cation channel C4), mouse; test: TRPC4 cation channel opening, retest – cell-based, Fluo4 calcium, HEK293 TRPC4beta/mu-opioid, duplicates, 10 µM, confirmation (AID 2426;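 active = fluorescence ratio normalized to control raised more than 50% in primary screen plus both repeat runs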); details: Fluo4 calcium fluorescence, at 10 µM; stronger effect = higher value
[4] = system: transient receptor potential cation channel C4 beta (TRPC4), mouse; test: TRPC4 cation channel opening, second retest – cell-based, second round, Fluo4, HEK293 TRPC4beta/mu-opioid, 1 µM, confirmation (AID 2461;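 active = primary screen active and over 50% activation in each of two duplicate runs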); details: Fluo4 calcium fluorescence, at 1 µM; stronger effect = higher value
[5] = system: TRPC4 (transient receptor potential cation channel C4 beta), mouse; test: potentiation of DAMGO EC20 TRPC4 response – cell-based, second round, Fluo-4, HEK293 TRPC4beta/mu-opioid, 1 µM, confirmation (AID 2554;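 active = primary screen hit whose fluorescence ratio, in both repeats, exceeds the weak agonist control mean by 3 SD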); details: DAMGO EC20, Fluo-4 calcium flux, at 1 µM; stronger effect = higher value
[6] = system: TRPC4 beta (transient receptor potential cation channel C4), mouse; test: potentiation of DAMGO EC20 TRPC4 response – cell-based, Fluo-4, HEK293 TRPC4beta/mu-opioid, confirmation (AID 2555;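 active = primary screen hit whose calcium fluorescence ratio, in both repeats, exceeds the weak agonist control mean by 3 SD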); details: DAMGO EC20, Fluo-4 calcium flux, at 10 µM; stronger effect = higher value
[7] = molecular target: Short transient receptor potential channel 4 (Mus musculus) (UniProt Q9QUQ5); test: blockers of DAMGO-evoked TRPC4 calcium flux – cell-based, Fluo4, HEK293 TRPC4beta/mu-opioid, confirmation (AID 2636;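 active = calcium signal cut by more than 3 SD below the full-agonist control yet still positive, in both repeats and the earlier primary screen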); details: at 10 µM; stronger effect = higher value
[8] = molecular target: Short transient receptor potential channel 4 (Mus musculus) (UniProt Q9QUQ5); test: blockers of DAMGO-evoked TRPC4 calcium flux – cell-based, second round, Fluo4, HEK293 TRPC4beta/mu-opioid, 1 µM, confirmation (AID 2637;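 active = calcium signal ratio cut to more than 3 SD under the fully stimulated control mean yet still positive, in both repeats and the primary screen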); details: at 1 µM; stronger effect = higher value
[9] = molecular target: Short transient receptor potential channel 4 (Mus musculus) (UniProt Q9QUQ5); test: calcium entry via TRPC4 opening agents – cell-based, HEK293 TRPC4/mu-opioid, Fluo-4 calcium, dose response (AID 434937;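 active = primary screen activator hit with a dose response curve and TRPC4 channel activation at any tested dose; inactive = no activation, no dose response, or not a primary hit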)
[10] = molecular target: Short transient receptor potential channel 4 (Mus musculus) (UniProt Q9QUQ5); test: potentiation of DAMGO-evoked TRPC4 calcium signal – cell-based, HEK293 TRPC4/mu-opioid, Fluo-4 calcium, EC20 DAMGO, dose response (AID 434941;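 active = earlier screen potentiator hit that boosts the TRPC4 ion channel at some dose, with a dose response; inactive = no potentiation, no dose response, or not a prior hit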;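 also: calcium entry triggered by an EC20 dose of DAMGO at the co-expressed mu-opioid receptor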)
[11] = molecular target: Short transient receptor potential channel 4 (Mus musculus) (UniProt Q9QUQ5); test: block of DAMGO-driven TRPC4 calcium entry – cell-based, HEK293 TRPC4/mu-opioid, Fluo-4 calcium, dose response (AID 434942;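 active = primary screen inhibitor hit that blocks the TRPC4 channel at some tested dose, yielding a dose curve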)
[12] = molecular target: Short transient receptor potential channel 6 (Mus musculus) (UniProt Q61143); test: TRPC6 blockade by TRPC4 inhibitor hits – cell-based, HEK293, membrane potential dye, duplicate, selectivity assay for TRPC4 inhibitor project, confirmation (AID 434948;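 active = active in primary screen and both duplicates, each dropping signal beyond three positive-control SD with fluorescence still positive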); details: HEK293 TRPC6, membrane potential dye fluorescence, at 10 µM; inhibition: stronger effect = higher value, stimulated with maximal-effect acetylcholine unless noted; outcome: stimulated with maximal-effect acetylcholine unless noted
[13] = molecular target: Short transient receptor potential channel 6 (Mus musculus) (UniProt Q61143); test: TRPC6 opening by TRPC4 activator hits – cell-based, HEK293, membrane potential dye, duplicate, selectivity assay for TRPC4 activator project, confirmation (AID 434950;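 active = membrane potential signal rise above negative control mean plus 3 SD in both duplicates, also active in the earlier TRPC4 screen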); details: HEK293 TRPC6, membrane potential fluorescence, at 10 µM; activation: stronger effect = higher value; outcome: activation
[14] = molecular target: Short transient receptor potential channel 6 (Mus musculus) (UniProt Q61143); test: positive modulators of mouse TRPC6 channel – HEK293 cells, membrane potential dye, duplicate, selectivity assay for TRPC4 potentiator project, confirmation (AID 434952;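 active = compound raising the membrane signal above positive-control mean plus 3 SD in both repeats, and a primary screen hit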); details: HEK293 TRPC6, membrane potential dye fluorescence, at 10 µM; maximal acetylcholine added after compound unless noted
[15] = molecular target: Short transient receptor potential channel 4 (Mus musculus) (UniProt Q9QUQ5); test: calcium flux activators in TRPC4/5HT1a cells, counter-screen for TRPC4 activator project, cell-based, second counter screen, HEK293 TRPC4/5HT1a, Fluo-4 (AID 434977;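 active = calcium signal rise above buffer-control mean plus 5 SD in both duplicates, and also a hit in the primary screen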); details: Fluo-4 calcium flux, at 10 µM; stronger effect = higher value
[16] = serotonin-gated TRPC4 signal block – cell-based, second counter screen, HEK293 TRPC4/5HT1a, Fluo-4, counter-screen for TRPC4 inhibitor project, confirmation (AID 434978;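 active = primary screen active whose calcium signal fell more than 3 SD beyond the full-serotonin control mean in both duplicate plates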;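 also: serotonin given first at submaximal then at maximal dose after compound preincubation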); details: Fluo-4 calcium flux, at 10 µM; inhibition: stronger effect = higher value, serotonin added to trigger calcium flux unless noted; outcome: serotonin added to trigger calcium flux unless noted
[17] = system: TRPC4 (mouse), co-expressed with 5HT1a in HEK293; test: enhancement of serotonin-evoked TRPC4 response – cell-based, second counter screen, HEK293 TRPC4/5HT1a, Fluo-4, counter-screen for TRPC4 potentiator project, confirmation (AID 434979); details: Fluo-4 calcium flux, at 10 µM; outcome: serotonin added at its EC20 dose unless noted; potentiation: stronger effect = higher value, serotonin added at its EC20 dose unless noted
[18] = nonspecific calcium rise without TRPC4 – cell-based, HEK293 mu-opioid receptor line, counter-screen for TRPC4 activator project, confirmation (AID 449723;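 active = hit in primary screen, with calcium signal over 5 SD above buffer well mean in both duplicates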;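 also: counter screen cells carry the mu-opioid receptor alone and lack TRPC4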); details: HEK293 mu-opioid cells, Fluo-4 calcium fluorescence, at 10 µM; stronger effect = higher value
[19] = nonspecific potentiation of DAMGO calcium response – cell-based, HEK293 mu-opioid receptor line, counter-screen for TRPC4 allosteric potentiator project, confirmation (AID 449724;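 active = calcium signal rise more than 3 SD above the low-dose agonist control mean, in both duplicate plates and the primary screen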); details: HEK293 mu-opioid receptor cells, Fluo-4 calcium flux, at 10 µM; compound added before EC20 DAMGO stimulus unless noted

Short transient receptor potential channel 6 (Mus musculus), sequence (Q61143 whole entry, looked up): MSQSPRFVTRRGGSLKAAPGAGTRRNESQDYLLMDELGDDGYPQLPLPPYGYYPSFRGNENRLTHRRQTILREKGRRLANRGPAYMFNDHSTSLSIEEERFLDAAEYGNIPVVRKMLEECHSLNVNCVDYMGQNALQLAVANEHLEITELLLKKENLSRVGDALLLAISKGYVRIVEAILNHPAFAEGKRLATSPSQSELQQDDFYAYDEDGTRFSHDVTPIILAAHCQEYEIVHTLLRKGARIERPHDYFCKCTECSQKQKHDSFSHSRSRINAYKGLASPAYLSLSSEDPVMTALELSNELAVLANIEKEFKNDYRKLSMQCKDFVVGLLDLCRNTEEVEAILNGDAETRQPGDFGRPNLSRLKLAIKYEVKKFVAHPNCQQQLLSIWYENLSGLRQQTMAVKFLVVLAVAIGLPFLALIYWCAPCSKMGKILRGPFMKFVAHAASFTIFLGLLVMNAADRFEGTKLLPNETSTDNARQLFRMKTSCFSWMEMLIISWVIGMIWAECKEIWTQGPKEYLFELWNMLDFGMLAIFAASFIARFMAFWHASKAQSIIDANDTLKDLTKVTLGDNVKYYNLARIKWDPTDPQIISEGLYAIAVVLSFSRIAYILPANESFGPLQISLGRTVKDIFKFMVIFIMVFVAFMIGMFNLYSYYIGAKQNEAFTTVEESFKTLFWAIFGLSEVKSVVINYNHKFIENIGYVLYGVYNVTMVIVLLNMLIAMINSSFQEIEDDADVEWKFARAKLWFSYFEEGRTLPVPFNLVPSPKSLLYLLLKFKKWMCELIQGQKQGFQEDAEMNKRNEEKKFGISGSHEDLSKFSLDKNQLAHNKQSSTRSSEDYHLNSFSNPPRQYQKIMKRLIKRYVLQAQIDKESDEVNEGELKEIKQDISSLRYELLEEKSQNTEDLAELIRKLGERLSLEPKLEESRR
Short transient receptor potential channel 4 (Mus musculus), sequence (Q9QUQ5 whole entry, looked up): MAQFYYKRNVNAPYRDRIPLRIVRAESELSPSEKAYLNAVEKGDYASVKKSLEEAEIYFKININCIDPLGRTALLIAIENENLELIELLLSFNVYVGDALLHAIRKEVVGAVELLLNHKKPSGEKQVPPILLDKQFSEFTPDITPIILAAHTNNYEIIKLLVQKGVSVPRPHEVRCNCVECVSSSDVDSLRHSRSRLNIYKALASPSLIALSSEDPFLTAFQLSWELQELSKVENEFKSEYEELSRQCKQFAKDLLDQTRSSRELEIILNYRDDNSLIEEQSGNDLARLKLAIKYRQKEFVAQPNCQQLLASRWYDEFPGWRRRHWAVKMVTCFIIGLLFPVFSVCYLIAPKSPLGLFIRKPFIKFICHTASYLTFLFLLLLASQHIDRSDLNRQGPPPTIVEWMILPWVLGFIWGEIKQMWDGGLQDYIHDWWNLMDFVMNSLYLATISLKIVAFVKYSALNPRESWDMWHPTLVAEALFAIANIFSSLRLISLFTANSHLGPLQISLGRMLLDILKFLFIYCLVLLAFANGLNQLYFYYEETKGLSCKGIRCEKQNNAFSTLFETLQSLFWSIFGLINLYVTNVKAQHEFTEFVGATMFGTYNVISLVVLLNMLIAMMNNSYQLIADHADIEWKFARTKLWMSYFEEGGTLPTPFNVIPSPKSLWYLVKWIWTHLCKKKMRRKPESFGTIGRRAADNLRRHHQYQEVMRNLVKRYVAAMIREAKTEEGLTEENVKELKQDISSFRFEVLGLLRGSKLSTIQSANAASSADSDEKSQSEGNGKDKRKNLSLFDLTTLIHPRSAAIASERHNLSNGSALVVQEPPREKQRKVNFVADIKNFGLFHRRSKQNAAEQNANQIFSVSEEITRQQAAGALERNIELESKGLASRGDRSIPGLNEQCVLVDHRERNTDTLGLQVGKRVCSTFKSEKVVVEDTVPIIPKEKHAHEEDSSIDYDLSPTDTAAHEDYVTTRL
Inward rectifier potassium channel 2 (Mus musculus), sequence (P35561 whole entry, looked up): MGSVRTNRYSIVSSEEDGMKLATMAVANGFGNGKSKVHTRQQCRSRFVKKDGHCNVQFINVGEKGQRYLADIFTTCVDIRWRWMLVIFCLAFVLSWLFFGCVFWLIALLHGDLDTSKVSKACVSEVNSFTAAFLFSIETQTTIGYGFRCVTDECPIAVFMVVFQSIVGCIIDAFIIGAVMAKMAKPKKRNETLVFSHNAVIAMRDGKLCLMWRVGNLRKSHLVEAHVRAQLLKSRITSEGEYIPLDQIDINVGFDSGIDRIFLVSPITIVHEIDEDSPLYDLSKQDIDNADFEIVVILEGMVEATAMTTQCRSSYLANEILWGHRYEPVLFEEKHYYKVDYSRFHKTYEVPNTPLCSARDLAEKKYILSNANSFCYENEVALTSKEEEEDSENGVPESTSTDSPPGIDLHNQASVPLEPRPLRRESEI

CNCC(O)c1cc(F)c(OCc2ccccc2)c(OCc2ccccc2)c1F (stereo not drawn)
active: Tl flux remaining, % of negative control (stronger effect = lower value) [1] 34.5% | FluxOR signal as % of negative control (100 = no effect) [2] 74%

Cc1ccccc1CN1CCNCC1
inactive: outcome [3] | outcome [4] | outcome [5] | outcome [6] | outcome [7] | outcome [8] | outcome [9] | outcome [10] | outcome [11] | outcome [12] inactive [setting not given] | outcome [13] | outcome [14] inactive [setting not given] | outcome [15] | outcome [16] inactive [setting not given] | outcome [17] inactive [setting not given] | outcome [18] | outcome [19] inactive [setting not given]

Nc1ccccc1-[n+]1c(-c2ccccc2)cc(-c2ccccc2)cc1-c1ccccc1
inactive: outcome [3] | outcome [4] | outcome [6] | outcome [7] | outcome [8] | outcome [9] | outcome [10] | outcome [11] | outcome [12] | outcome [13] | outcome [14] | outcome [15] | outcome [16] | outcome [18] | outcome [19]
active: potentiation [5] 27% | potentiation [17] 20.7%

CN(CCOc1ccc(C=C2C(=O)NC(=O)NC2=O)cc1)c1ccccn1
active: inhibition [7] 61%
inactive: outcome [3] | outcome [4] | outcome [5] | outcome [6] | outcome [8] | outcome [9] | outcome [10] | outcome [11] | outcome [12] inactive [setting not given] | outcome [13] | outcome [14] inactive [setting not given] | outcome [15] | outcome [16] inactive [setting not given] | outcome [17] inactive [setting not given] | outcome [18] | outcome [19] inactive [setting not given]

FC(F)(F)c1ccc(CN2CCNCC2)cc1
active: potentiation [5] 26% | potentiation [6] 22% | potentiation [17] 25.6% [stronger effect = higher value]
inactive: outcome [3] | outcome [4] | outcome [7] | outcome [8] | outcome [9] | outcome [10] | outcome [11] | outcome [12] inactive [setting not given] | outcome [13] | outcome [14] inactive [setting not given] | outcome [15] | outcome [16] inactive [setting not given] | outcome [18] | outcome [19] inactive [setting not given]

O=[N+]([O-])c1ccc(N2CCNCC2)cc1N1CCCCCC1
inactive: outcome [3] | outcome [4] | outcome [5] | outcome [6] | outcome [7] | outcome [8] | outcome [9] | outcome [10] | outcome [11] | outcome [12] | outcome [13] | outcome [14] | outcome [15] | outcome [16] | outcome [18] | outcome [19]
active: potentiation [17] 13.3%

Clc1ccc2c(c1)C(c1ccccc1Cl)=NCc1nnc(N3CCN(CCOc4ccccc4)CC3)n1-2
inactive: outcome [3] | outcome [4] | outcome [5] | outcome [7] | outcome [8] | outcome [9] | outcome [10] | outcome [11] | outcome [12] | outcome [13] | outcome [14] | outcome [15] | outcome [16] | outcome [18] | outcome [19]
active: potentiation [6] 9% | potentiation [17] 13.8%

CC(Cc1ccccc1Sc1ccccc1)N(C)C (stereo not drawn)
inactive: outcome [3] | outcome [4] | outcome [5] | outcome [6] | outcome [7] | outcome [8] | outcome [9] | outcome [10] | outcome [11] | outcome [12] | outcome [13] | outcome [14] | outcome [15] | outcome [16] | outcome [17] | outcome [18] | outcome [19]

CCC1=Nc2cc(C(=O)N3CCC4(CC3)OCCO4)ccc2Sc2ccc(Br)cc21
inactive: outcome [3] | outcome [4] | outcome [5] | outcome [6] | outcome [7] | outcome [8] | outcome [9] | outcome [10] | outcome [11] | outcome [12] inactive [setting not given] | outcome [13] | outcome [14] inactive [setting not given] | outcome [15] | outcome [16] inactive [setting not given] | outcome [17] inactive [setting not given] | outcome [18] | outcome [19] inactive [setting not given]

Cc1cccc(N=Cc2c(O)n(-c3ccccc3C)c(=O)[nH]c2=O)c1
active: potentiation [6] 28% | potentiation [17] 32.1% [stronger effect = higher value]
inactive: outcome [3] | outcome [4] | outcome [5] | outcome [7] | outcome [8] | outcome [9] | outcome [10] | outcome [11] | outcome [12] inactive [setting not given] | outcome [13] | outcome [14] inactive [setting not given] | outcome [15] | outcome [16] inactive [setting not given] | outcome [18] | outcome [19] inactive [setting not given]

COC(=O)C(Cc1ccc(N(CCCl)CCCl)cc1)N=Cc1ccccc1O (stereo not drawn)
inactive: outcome [3] | outcome [4] | outcome [5] | outcome [6] | outcome [7] | outcome [8] | outcome [9] | outcome [10] | outcome [11] | outcome [12] | outcome [13] | outcome [14] | outcome [15] | outcome [16] | outcome [17] | outcome [18] | outcome [19]

C=CCOC(=O)C1=C(C)OC(N)=C(C#N)[C@@]12C(=O)N(CC(N)=O)c1ccccc12
inactive: outcome [3] | outcome [4] | outcome [5] | outcome [7] | outcome [8] | outcome [9] | outcome [10] | outcome [11] | outcome [12] | outcome [13] | outcome [14] | outcome [15] | outcome [16] | outcome [18] | outcome [19]
active: potentiation [6] 26% | potentiation [17] 7.13%

CCn1ccnc1CN1CCCC(C(=O)c2cccc(C(F)(F)F)c2)C1 (stereo not drawn)
inactive: outcome [3] | outcome [4] | outcome [5] | outcome [6] | outcome [7] | outcome [8] | outcome [9] | outcome [10] | outcome [11] | outcome [12] | outcome [13] | outcome [14] | outcome [15] | outcome [16] | outcome [17] | outcome [18] | outcome [19]

COC(=O)C(O)(c1ccc(NC(=S)NC(=O)c2ccc(Cl)cc2Cl)c(C)c1)C(F)(F)F (stereo not drawn)
inactive: outcome [3] | outcome [4] | outcome [5] | outcome [7] | outcome [8] | outcome [9] | outcome [10] | outcome [11] | outcome [12] | outcome [13] | outcome [14] | outcome [15] | outcome [16] | outcome [18] | outcome [19]
active: potentiation [6] 18% | potentiation [17] 24.2%
